For experiment [1], the target named is High affinity nerve growth factor receptor (Homo sapiens) (UniProt P04629). To be noted: at 1 µM.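 Note: each value is the mean percent inhibition of TRKA.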
The target of experiment [2] is BDNF/NT-3 growth factors receptor (Homo sapiens) (UniProt Q16620). To be noted: at 0.1 µM.
Experiment [3] shares this target. The note with it: at 1 µM.
Experiment [4] addresses NT-3 growth factor receptor (Homo sapiens) (UniProt Q16288). To be noted: at 0.1 µM.
For experiment [5] the target is unchanged. To be noted: at 1 µM.
The target in experiment [6] is T1, Tyrosine-protein kinase TXK (Homo sapiens) (UniProt P42681).
T1 sequence (whole entry): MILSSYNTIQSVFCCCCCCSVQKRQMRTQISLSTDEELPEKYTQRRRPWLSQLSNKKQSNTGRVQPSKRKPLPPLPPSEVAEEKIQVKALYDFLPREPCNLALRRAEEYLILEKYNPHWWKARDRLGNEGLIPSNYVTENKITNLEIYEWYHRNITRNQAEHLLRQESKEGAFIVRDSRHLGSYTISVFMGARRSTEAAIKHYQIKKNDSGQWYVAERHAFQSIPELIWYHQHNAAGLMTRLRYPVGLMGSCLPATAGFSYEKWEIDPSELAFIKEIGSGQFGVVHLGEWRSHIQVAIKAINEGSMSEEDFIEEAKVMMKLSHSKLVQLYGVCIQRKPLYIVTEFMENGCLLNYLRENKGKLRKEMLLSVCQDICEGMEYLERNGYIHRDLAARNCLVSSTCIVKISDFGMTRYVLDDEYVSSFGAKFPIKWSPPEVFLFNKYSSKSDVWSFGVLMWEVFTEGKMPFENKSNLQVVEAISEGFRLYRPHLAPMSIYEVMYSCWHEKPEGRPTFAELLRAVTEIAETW
To be noted: at 0.1 µM.

Experiment [7] addresses T1, Tyrosine-protein kinase TXK (Homo sapiens). To be noted: at 1 µM.
Experiment [8] deals with Non-receptor tyrosine-protein kinase TYK2 (Homo sapiens) (UniProt P29597). The note with it: at 0.1 µM.
Experiment [9] deals with T2, Dual specificity protein kinase TTK (Homo sapiens) (UniProt P33981).
T2 sequence (whole entry): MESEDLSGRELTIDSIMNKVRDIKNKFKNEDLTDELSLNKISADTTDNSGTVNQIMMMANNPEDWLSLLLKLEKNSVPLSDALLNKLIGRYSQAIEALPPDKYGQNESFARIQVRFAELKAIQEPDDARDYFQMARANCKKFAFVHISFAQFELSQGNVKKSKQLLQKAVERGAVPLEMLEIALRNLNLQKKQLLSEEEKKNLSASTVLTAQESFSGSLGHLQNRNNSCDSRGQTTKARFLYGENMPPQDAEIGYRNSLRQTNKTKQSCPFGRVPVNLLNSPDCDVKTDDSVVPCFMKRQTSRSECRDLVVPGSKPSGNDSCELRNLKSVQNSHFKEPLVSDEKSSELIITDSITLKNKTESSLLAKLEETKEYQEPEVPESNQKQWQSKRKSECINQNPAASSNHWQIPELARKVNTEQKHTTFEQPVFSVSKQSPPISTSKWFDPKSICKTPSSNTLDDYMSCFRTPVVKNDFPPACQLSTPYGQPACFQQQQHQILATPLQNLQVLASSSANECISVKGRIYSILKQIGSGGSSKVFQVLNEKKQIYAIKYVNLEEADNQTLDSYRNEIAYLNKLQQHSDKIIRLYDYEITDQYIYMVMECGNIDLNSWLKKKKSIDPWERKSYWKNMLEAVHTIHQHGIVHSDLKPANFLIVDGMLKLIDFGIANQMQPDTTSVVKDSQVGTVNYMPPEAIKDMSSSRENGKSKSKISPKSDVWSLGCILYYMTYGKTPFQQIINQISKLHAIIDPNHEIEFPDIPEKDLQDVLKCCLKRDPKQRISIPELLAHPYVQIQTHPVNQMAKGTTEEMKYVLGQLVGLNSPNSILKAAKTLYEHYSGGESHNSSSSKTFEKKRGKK
To be noted: at 1 µM.

The target of experiment [10] is T3, Aurora kinase A (Homo sapiens) (UniProt O14965).
T3 sequence (whole entry): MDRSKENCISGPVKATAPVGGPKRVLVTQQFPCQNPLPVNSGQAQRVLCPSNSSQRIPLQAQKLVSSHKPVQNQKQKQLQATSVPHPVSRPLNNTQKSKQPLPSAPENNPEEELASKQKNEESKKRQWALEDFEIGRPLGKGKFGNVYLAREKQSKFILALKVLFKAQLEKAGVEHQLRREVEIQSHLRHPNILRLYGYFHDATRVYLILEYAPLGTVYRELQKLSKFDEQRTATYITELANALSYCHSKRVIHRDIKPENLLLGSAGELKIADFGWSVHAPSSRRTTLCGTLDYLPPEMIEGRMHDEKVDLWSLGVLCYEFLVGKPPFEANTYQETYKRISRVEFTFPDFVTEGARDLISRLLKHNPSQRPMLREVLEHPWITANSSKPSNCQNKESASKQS
To be noted: at 0.1 µM.

The target in experiment [11] is T3, Aurora kinase A (Homo sapiens). The note with it: at 1 µM.
For experiment [12], the target named is Aurora kinase B (Homo sapiens) (UniProt Q96GD4). The note with it: at 0.1 µM.
Experiment [13] shares this target. The note with it: at 1 µM.
In experiment [14] the target is T4, Aurora kinase C (Homo sapiens) (UniProt Q9UQB9).
T4 sequence (whole entry): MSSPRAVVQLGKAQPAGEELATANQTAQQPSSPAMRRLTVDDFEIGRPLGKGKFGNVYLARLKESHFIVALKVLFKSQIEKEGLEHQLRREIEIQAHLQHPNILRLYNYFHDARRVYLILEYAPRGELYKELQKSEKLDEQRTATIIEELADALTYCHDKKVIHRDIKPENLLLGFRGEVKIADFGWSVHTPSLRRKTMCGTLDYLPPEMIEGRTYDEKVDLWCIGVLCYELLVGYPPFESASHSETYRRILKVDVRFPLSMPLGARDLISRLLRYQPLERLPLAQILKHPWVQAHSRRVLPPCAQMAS
The note with it: at 0.1 µM.

The target of experiment [15] is T4, Aurora kinase C (Homo sapiens). To be noted: at 1 µM.
In experiment [16] the target is Serine/threonine-protein kinase 10 (Homo sapiens) (UniProt O94804). To be noted: at 0.1 µM.
The target is the same in experiment [17]. The note with it: at 1 µM.
Experiment [18] deals with T5, Mitogen-activated protein kinase kinase kinase kinase 2 (Homo sapiens) (UniProt Q12851).
T5 sequence (whole entry): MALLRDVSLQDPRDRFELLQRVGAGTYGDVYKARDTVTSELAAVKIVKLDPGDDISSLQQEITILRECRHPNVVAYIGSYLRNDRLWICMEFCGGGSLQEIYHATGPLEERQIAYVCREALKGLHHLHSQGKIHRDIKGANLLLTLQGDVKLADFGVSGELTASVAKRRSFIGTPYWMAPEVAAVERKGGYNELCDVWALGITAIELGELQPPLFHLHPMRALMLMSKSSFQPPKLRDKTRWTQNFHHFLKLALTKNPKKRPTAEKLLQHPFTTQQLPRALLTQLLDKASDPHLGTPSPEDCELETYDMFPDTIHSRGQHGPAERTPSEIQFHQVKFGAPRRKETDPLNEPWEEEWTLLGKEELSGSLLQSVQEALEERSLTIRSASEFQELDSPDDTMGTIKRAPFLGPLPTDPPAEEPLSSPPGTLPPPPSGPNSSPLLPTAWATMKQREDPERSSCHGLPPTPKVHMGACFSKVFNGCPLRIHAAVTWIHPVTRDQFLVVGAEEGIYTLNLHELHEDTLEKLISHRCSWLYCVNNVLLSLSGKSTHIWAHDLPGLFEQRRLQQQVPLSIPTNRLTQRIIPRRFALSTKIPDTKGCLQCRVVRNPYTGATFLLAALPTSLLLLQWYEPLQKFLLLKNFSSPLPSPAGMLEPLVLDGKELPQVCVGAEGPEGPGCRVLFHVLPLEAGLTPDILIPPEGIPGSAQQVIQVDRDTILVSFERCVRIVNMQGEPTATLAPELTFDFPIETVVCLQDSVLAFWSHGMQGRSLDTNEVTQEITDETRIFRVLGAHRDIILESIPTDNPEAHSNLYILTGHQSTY
The note with it: at 0.1 µM.

In experiment [19] the target is T5, Mitogen-activated protein kinase kinase kinase kinase 2 (Homo sapiens). To be noted: at 1 µM.
Experiment [20] has as its target Mitogen-activated protein kinase kinase kinase kinase 4 (Homo sapiens) (UniProt O95819). To be noted: at 0.1 µM.

These results are taken from ChEMBL document CHEMBL1961873, “Compounds: GSK PKIS; Assays: Nanosyn kinase panel” (2012).

Chain of Serine/threonine-protein kinase 10 (Homo sapiens) (O94804 whole entry, looked up): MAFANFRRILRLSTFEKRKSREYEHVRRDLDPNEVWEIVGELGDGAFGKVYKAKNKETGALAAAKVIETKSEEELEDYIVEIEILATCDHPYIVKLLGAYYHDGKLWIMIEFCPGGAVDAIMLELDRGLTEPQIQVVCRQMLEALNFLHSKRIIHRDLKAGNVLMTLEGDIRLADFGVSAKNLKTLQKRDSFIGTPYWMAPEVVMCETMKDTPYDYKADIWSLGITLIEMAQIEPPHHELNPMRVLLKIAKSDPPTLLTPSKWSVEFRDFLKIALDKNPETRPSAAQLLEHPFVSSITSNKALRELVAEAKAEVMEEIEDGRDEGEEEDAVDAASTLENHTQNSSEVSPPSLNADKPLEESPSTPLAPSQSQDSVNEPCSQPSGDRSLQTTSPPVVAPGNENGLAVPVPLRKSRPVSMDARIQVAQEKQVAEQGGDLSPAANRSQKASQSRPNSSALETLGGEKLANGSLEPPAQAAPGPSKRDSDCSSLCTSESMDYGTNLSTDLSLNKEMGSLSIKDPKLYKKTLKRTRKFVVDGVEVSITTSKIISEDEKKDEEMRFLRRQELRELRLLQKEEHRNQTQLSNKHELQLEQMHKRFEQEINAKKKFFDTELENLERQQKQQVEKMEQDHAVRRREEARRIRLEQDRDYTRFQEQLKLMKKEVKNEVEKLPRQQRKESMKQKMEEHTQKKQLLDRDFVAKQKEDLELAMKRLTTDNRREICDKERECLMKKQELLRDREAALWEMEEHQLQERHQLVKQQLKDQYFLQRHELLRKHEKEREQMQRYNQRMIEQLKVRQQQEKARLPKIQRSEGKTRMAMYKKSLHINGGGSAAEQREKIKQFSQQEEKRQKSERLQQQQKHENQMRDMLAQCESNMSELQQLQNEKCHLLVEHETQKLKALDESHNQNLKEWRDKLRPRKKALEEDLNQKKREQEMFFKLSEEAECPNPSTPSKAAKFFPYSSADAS
Chain of High affinity nerve growth factor receptor (Homo sapiens) (P04629 33-796 limits assumed): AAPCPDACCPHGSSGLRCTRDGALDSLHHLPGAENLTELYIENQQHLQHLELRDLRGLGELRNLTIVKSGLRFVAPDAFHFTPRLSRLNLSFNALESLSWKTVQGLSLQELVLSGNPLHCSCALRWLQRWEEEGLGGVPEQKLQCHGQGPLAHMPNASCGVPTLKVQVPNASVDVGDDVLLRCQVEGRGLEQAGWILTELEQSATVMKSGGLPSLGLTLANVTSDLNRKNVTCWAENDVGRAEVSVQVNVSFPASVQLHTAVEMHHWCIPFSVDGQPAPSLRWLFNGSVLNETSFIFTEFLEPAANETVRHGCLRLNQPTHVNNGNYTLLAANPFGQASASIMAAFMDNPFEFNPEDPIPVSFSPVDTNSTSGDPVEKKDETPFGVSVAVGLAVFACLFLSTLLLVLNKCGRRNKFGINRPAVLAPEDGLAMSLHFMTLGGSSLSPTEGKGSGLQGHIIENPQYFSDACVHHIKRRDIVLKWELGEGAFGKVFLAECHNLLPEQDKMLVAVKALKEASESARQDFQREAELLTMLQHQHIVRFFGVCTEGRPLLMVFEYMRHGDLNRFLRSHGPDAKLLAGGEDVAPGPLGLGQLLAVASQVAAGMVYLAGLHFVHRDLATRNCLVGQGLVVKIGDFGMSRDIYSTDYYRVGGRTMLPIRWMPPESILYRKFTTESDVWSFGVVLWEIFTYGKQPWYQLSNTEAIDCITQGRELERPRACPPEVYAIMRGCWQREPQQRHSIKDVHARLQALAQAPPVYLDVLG
Chain of Non-receptor tyrosine-protein kinase TYK2 (Homo sapiens) (P29597 whole entry): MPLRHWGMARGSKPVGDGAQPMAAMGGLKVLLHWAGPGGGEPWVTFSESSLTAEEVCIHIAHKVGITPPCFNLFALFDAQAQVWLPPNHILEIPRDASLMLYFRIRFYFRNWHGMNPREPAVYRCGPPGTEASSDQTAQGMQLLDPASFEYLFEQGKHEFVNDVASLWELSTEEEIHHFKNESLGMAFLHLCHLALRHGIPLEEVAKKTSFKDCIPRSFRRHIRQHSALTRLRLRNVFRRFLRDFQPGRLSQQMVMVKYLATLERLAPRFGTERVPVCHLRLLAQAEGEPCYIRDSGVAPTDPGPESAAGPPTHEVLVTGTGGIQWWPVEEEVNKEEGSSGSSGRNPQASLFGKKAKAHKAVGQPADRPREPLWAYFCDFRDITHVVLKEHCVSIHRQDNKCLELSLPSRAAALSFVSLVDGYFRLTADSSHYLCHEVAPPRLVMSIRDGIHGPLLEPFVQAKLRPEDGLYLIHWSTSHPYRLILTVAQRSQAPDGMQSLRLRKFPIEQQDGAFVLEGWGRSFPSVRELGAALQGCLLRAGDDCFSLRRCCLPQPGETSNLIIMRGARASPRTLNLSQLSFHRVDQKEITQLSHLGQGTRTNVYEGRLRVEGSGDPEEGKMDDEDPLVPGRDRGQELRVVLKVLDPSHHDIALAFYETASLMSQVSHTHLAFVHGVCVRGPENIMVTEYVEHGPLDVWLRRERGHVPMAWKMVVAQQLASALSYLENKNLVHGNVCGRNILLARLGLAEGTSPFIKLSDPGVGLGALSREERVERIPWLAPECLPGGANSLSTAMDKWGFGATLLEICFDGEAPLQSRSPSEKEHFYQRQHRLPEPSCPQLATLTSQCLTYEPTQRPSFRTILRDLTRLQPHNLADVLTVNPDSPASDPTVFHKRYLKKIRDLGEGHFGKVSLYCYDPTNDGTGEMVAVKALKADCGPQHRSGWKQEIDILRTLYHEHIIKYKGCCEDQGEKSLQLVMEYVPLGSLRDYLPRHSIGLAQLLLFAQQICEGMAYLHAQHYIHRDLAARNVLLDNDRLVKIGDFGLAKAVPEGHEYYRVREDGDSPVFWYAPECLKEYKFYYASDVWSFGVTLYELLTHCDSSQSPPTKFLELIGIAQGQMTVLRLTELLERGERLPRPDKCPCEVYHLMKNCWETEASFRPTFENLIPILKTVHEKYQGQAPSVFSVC
Chain of Mitogen-activated protein kinase kinase kinase kinase 4 (Homo sapiens) (O95819 2-1239 limits assumed): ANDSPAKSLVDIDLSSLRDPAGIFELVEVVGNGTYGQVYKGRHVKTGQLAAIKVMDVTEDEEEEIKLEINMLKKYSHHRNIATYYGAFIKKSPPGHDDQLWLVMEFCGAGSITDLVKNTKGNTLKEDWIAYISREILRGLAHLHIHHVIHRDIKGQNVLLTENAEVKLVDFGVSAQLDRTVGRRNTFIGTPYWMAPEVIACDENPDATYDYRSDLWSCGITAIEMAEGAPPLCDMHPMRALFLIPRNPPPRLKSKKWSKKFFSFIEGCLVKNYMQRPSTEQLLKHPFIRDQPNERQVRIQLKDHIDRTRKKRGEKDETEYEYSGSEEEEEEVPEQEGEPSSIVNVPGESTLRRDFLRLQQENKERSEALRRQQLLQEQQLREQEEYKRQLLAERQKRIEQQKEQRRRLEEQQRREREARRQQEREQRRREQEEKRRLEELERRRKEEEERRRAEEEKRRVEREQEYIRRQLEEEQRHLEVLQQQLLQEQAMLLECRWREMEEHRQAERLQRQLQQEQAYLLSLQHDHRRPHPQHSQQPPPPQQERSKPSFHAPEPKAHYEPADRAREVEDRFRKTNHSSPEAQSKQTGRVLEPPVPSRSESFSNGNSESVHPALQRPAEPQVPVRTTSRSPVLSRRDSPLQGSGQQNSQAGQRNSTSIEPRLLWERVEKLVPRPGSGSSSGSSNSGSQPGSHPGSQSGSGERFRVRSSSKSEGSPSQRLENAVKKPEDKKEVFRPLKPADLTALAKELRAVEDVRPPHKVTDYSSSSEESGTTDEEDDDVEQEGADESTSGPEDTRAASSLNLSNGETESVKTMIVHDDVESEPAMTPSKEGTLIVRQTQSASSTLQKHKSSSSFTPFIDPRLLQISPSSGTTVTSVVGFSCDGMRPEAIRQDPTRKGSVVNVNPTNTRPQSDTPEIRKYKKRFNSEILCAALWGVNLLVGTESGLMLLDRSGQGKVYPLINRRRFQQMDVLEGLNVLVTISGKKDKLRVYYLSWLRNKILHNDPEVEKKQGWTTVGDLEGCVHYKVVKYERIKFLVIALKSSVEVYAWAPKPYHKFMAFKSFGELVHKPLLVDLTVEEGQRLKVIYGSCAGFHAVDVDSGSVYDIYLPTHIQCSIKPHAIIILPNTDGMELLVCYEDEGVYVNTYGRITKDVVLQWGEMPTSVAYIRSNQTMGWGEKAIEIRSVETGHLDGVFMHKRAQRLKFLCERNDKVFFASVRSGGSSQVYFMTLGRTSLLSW
Chain of BDNF/NT-3 growth factors receptor (Homo sapiens) (Q16620 32-822 limits assumed): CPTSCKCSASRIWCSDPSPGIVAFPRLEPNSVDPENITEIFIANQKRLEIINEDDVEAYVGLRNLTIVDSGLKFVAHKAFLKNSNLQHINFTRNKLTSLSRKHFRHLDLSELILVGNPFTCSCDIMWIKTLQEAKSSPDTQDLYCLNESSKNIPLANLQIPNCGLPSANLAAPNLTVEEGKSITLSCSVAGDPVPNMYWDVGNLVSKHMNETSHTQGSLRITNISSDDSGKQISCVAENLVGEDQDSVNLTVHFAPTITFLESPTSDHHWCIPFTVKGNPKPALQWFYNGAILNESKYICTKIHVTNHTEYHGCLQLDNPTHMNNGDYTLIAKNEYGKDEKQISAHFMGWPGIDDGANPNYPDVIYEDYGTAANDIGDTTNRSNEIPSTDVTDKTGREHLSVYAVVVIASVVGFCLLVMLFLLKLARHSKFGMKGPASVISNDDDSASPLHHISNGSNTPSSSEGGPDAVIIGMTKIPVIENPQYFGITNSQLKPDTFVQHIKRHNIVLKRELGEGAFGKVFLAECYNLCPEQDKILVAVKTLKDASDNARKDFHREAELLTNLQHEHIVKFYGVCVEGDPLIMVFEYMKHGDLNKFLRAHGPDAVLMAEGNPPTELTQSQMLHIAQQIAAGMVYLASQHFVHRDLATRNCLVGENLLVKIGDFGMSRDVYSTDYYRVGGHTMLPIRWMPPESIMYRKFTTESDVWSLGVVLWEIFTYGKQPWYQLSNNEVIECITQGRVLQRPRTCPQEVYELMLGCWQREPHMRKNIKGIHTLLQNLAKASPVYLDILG

On to `COc1cc(Nc2nccc(Nc3ccc4c(C)n[nH]c4c3)n2)cc(OC)c1OC`, for which the inhibition (as a rule, the drop in the measured response relative to a control, in per cent) was 64.1% in experiment [1]; 4.63% in experiment [2]; 41% in experiment [3]; -0.03% in [4]; 17.3% in [5]; 23.9% in experiment [6]. Also, the inhibition was 61.9% in experiment [7]; -1.55% in experiment [8]; 8.41% in experiment [9]; 10.2% in [10]; 66.5% in experiment [11]; 5.08% in [12]. For the same compound, the inhibition in experiment [13] came out at 24.2%; in [14] it was 7.34%; in experiment [15], 79.7%; in [16], 26.1%; in experiment [17], 77.6%; in [18], 3.12%. Also, the inhibition in [19] was 7.42%; in [20], 2.17%.
`CNC(=O)c1cccc(C#Cc2cncnc2Nc2ccc(OCc3cccc(F)c3)c(Cl)c2)c1`: the inhibition was determined as 0.53% in experiment [1]; 2.25% in experiment [2]; 1.08% in [3]; 0.94% in [4]; 2.86% in experiment [5]; 1.86% in experiment [6]. Also, the inhibition is 3.33% in experiment [7]; -0.77% in experiment [8]; 9.1% in [9]; 2.9% in experiment [10]; 11.8% in experiment [11]; -0.67% in [12]. In addition, the inhibition in experiment [13] was 4.77%; in experiment [14], 1.94%; in experiment [15] it was -5.97%; in [16], 0%; in experiment [17] it was 4.51%; in [18], -1.31%. Moreover, the inhibition in experiment [19] was 0.34%; in [20], -0.86%.
As for `CCCN(CCS(C)(=O)=O)Cc1ccc(-c2ccc3ncnc(Nc4ccc(OCc5cccc(F)c5)c(Cl)c4)c3c2)o1`, the inhibition was found to be 0.23% in experiment [1]; 0.15% in [2]; 1.45% in experiment [3]; 2.2% in experiment [4]; 2.15% in experiment [5]; 2.27% in [6]. Also, the inhibition in experiment [7] was 2.93%; in experiment [8], -3.81%; in [9] it was 5.96%; in experiment [10], 1.47%; in experiment [11], 11.8%; in experiment [12] it was 3.11%. The inhibition in [13] is 8.39%; in [14], 1.17%; in experiment [15], 5.04%; in experiment [16], 2.22%; in [17], 5.54%; in experiment [18], 0.84%. The results for the inhibition in experiment [19] and in [20] were 2.9% and 1.66%, respectively.
Take `CS(=O)(=O)CCNCc1ccc(-c2ccc3ncnc(Nc4ccc(OCc5ccccc5)c(C(F)(F)F)c4)c3c2)o1`: the inhibition was -0.59% in experiment [1]; 2.63% in experiment [2]; 2.63% in experiment [3]; 2.74% in experiment [4]; 1.42% in experiment [5]; -2.21% in experiment [6]. The inhibition was 4.38% in experiment [7]; -7.44% in experiment [8]; 9.83% in experiment [9]; 2.91% in experiment [10]; 2.77% in experiment [11]; 1.73% in [12]. Further, the inhibition was 3.4% in experiment [13]; -0.38% in [14]; 2.61% in experiment [15]; 5.07% in experiment [16]; 8.24% in [17]; 0.85% in experiment [18]. Besides, the inhibition in experiment [19] was 1.46%; in experiment [20], 2.98%.
With `N#Cc1c(NC(=O)c2ccc(F)cc2)sc2c1CCCC2`, the inhibition in experiment [1] was -0.28%; in experiment [2], 0.21%; in experiment [3] it was 0.82%; in experiment [4], 0.15%; in experiment [5] it was 1.15%; in experiment [6] it was 1.7%. For the same compound, the inhibition was 2.45% in experiment [7]; -3.45% in [8]; 2.26% in [9]; 1.91% in experiment [10]; 0.18% in experiment [11]; 2.3% in experiment [12]. Moreover, the inhibition was 1.27% in [13]; 0.83% in experiment [14]; -4.93% in [15]; 3.11% in experiment [16]; 6.81% in [17]; 0.12% in experiment [18]. The figures for the inhibition in [19] and in experiment [20] were 1.05% and 1.93%, respectively.
Turning to `COC(=O)c1sc(-n2cnc3cc(OC)c(OC)cc32)cc1OCc1ccccc1C(F)(F)F`, the inhibition was determined as 3.03% in experiment [1]; 5.22% in experiment [2]; 14.9% in experiment [3]; 3.71% in experiment [4]; 16.9% in [5]; 2.16% in [6]. In addition, the inhibition was 7.15% in experiment [7]; -1.4% in [8]; 17.2% in [9]; 4.18% in experiment [10]; 32.2% in experiment [11]; 13.9% in experiment [12]. Besides, the inhibition is 54.5% in experiment [13]; 5.23% in experiment [14]; 54.9% in [15]; 6.81% in experiment [16]; 21.6% in experiment [17]; -0.16% in [18]. Besides, the inhibition in experiment [19] turned out to be 3.42%; in experiment [20] it was 6.34%.
